# In the supplement of paper PMC6555819:
# Test system: VDR:RXRa (NR concentration 270 nM, RXRa partner concentration 90 nM)
# Experiment: PBM binding z-score (relative to random genomic background probes); higher = stronger binding; sequences stand for … in GC…GCGATTGACAGCGTAGAATGAAGG
# Description: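 Protein-binding microarray (Agilent 4x180K custom design, double-stranded 60-nt probes: 5' GC cap, 34-nt variable region, 24-nt constant primer region; full probe sequence given). Purified or IVT nuclear receptor:RXRα heterodimers (3:1 NR:RXRα, mostly 270:90 nM) or homodimers were incubated for 1 h in PBS with 2% milk and no ligand, then detected with Alexa488 antibodies. Fluorescence from o1-orientation probes (~5 replicates averaged) was converted to z-scores against 500 random hg19 background probes. Variable regions are seed direct-repeat (DR0–DR5) sites, all their single-nucleotide variants and half-site ablations.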
row,Sequence,PBM binding z-score
1,GCAGATAGGTGAAACGCAGGTAACTCAGGGTGGC,-0.534
2,ATATGAAGGTTAAGGGTCATTCAGGTTGGTTCGC,6.02
3,CAAGCTAGGTCAAGGTCAAAGTCGGTTTGTGCCA,5.24
4,CCGACTGGGGCAAGGCTACCATAACGCACAGCCA,-0.501
5,GCGACTGGGGCAGAGCAGGTTACCATAAGGTTGG,-0.508
6,CCAGAGAGGTGAAAGGTAACTCAGTCTGGTACGC,1.64
7,TGAATGAGGATAAAGATCAGGGAACGTGGCGTCG,-0.375
8,CCTAGCAGGCCAGGGTCGCTCAAGCATTTCGCTT,0.8
9,ATCTCTAGGTAACAAGTTCGGTGAAAGAGAGGAC,0.955
10,ATCTCTAGGTATAGTTCAGTGAAAGATCGATAGA,1.04
11,CATACTAGGTCACGAAAGGTCAAAGTCGAATGAC,6.92
12,CGAACTAGGTCAGAAAAGGACAGTGAAGGATGAT,0.459
13,CGTCCCAGGTCAGCAGGTCAGTGAAAGCGACGTG,2.54
14,TCTGCTAGGTCAACGATGGTCAGGTAATCTGCTA,1.78
15,AGAATGAGGTTAAGATCACGGAAACAGAATACAT,1.41
16,ACTTGCGGGTCAACGAGGTTATAGCACGCGTATA,7.55
17,GCTGCTAGGACAACTGATGGTCAGCTAAAGCTCG,-0.904
18,CCTAGTTGGTCAGGAGGTCACACAGCGGATATGA,3.94
19,AGCGAAAGGTCGACGAGGTGAGTATACACCGTTT,5.23
20,TAAATGAGGTTATAAGATCAGGGAACGTTGCAAA,1.1

row,Sequence,PBM binding z-score
1,TCTAGTTGGTCAAAGGTCACACACTCGAAATGCG,5.37
2,CAAACTTGGTCACAGAGGTCAAAGTCCGTGCGTA,6.59
3,ACAGACAGGTGATGAAGGTAAATCAGGCTATCAT,0.133
4,TAGCCTGGGTCAGATCGGGCCAGTATACGCTATA,0.452
5,TCGAGTAGGTTAGGTGCATTCAGAATGGCGTCGA,0.44
6,CCTTACGGGTCACACCAGGTTATAGCATCGGAGT,4.89
7,AGAAGGAGGTTATTAAGATCAGGGAATTGCGGTC,1.89
8,CGAACGAGGGCATAAGTTGATAGCAAATGCCGAT,0.652
9,TCGAGTAGGTTAACAATGGGGCATTCAGCTTTCT,0.406
10,GGAACGAGGGCATTCGAGTTGATAGGATGGCGAT,3.74
11,TGTCGAAGTTCAAAGGTAACGTAAGTATCCACAC,3.71
12,GCTATTATTTGAAAGGGCAACCGAATGATTCTCG,0.646
13,CCTCGGAGAACAGAAGGTCAGAGCTGTCCGCTTT,1.03
14,CGTCCAAGGTCAATGCTACGTCAGTGAAAGCATT,3.53
15,GCTGCTAGGTCAGCTTGGTCAGCTAACGGGTACG,0.54
16,CATAAAGGGTCAGCTAGGCCAGAGTAGGGACGGC,4.05
17,TCGAGTAGGTCAGTCGGGGCATTCAGCCAACATA,5.3
18,TCTTGTAGATCAACAGGAGGTTTAGAAAGATCGA,0.171
19,ACAGACAGGTGATGAAGGTATCTCAGGCTATCAT,-0.0743
20,CCTACTGGGCCATAGGTCATTGATTCCAATGCTC,2.17
